The whole screen tested about 270,000 compounds, of which about 620 (0.23%) were called active. Inconclusive results (about 12%) are left out. The entries come from a sample that favours actives as a whole. Values without a mark were called inactive. The call rests on the fitted dose curve; in most records, active means well fitted inhibition curve with a large enough effect in the polarisation, with a control signal flat (not every such curve was filed as active); inconclusive means small, poorly fitted or top-dose-only effect, or effect the other way, or a change in a side signal; inactive means no such curve, though single readings can be large or run the other way; the % refers to the polarisation.
Target: Menin (Homo sapiens) (UniProt O00255)
Sequence (O00255 whole entry, looked up): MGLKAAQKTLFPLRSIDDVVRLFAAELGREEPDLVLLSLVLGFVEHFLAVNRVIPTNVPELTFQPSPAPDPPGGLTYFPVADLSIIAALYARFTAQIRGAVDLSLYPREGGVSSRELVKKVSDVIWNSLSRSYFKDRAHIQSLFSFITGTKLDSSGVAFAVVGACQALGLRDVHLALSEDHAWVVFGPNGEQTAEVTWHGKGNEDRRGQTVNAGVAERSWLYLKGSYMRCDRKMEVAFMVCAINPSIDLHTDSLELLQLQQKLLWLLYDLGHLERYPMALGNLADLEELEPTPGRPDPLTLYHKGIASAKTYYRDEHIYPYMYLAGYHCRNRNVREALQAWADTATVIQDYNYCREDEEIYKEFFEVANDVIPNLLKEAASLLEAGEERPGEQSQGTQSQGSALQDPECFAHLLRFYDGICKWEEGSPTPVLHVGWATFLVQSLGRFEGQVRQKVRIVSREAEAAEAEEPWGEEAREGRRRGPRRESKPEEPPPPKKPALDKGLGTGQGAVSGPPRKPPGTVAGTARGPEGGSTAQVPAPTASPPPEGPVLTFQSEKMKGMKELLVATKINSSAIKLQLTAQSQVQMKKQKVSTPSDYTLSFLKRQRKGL
Assay: qHTS Assay for Inhibitors Targeting the Menin-MLL Interaction in MLL Related Leukemias: Competition With Texas Red Labeled MLL-derived Mutant Peptide; on FP activity change, negative = inhibition: % of control where 0% means no effect
Conditions: fluorescence polarization; series mostly up to 61.6 µM; FP activity change, negative = inhibition: at the top concentration
Description: qHTS Assay for Inhibitors Targeting the Menin-MLL Interaction in MLL Related Leukemias NIH Chemical Genomics Center [NCGC] NIH Molecular Libraries Probe Centers Network [MLPCN] MLPCN Grant: MH084875-01A1 Assay Submitter (PI): Jolanta Grembecka, Tomasz Cierpicki, University of Virginia Translocations of the MLL (Mixed Lineage Leukemia) gene are frequently found in human leukemias affecting both children and adults. Fusion of MLL to one of more than 60 genes results in generation of oncogenic proteins upregulating Hox genes, which are vital to blood cell development. Patients harboring fusion of the MLL gene suffer from aggressive leukemias and respond poorly to available therapies. All of the oncogenic fusion proteins have a preserved N-terminal fragment of MLL that has been identified to interact with menin. It has been recently discovered that association with menin is critical to the leukemogenic activity of the MLL fusion oncoproteins. Selective targeting of the menin-MLL interaction could provide an attractive therapeutic approach to develop novel drugs for MLL-related leukemias. Small molecules blocking the menin-MLL interaction should reverse the oncogenic potential of MLL fusion proteins. We have developed and optimized a fluorescence polarization-based assay for the identification of Menin-MLL inhibitors. The assay was run employing two different MLL-derived peptides. The present assay uses a 12 amino acid peptide labeled with fluorescein at its N-terminus. This peptide consists of the menin high affinity binding motif from MLL and is potently bound by menin. Another peptide with a mutated sequence, labeled with Texas Red, was used in parallel as a less stringent screen for inhibitors.
The Menin protein, the MLL-wild type (w.t.) derived peptide (N-terminal 12 amino acids), the MLL-derived peptide labeled with Texas Red and the MLL-w.t. peptide labeled with Fluorescein were kindly supplied by laboratory of Dr. Jolanta Grembecka, University of Virginia. All protein and peptide solutions were stored in single use aliquots at -80C. The Eu3+ Cyrptate-conjugated mouse monoclonal antibody anti-6 Histidine (Eu3+-AB) and the Streptavidin-XL665 conjugate (XL665) were purchased from Cisbio International (Bedford, MA). All antibody and XL665 conjugate solution stocks were stored in single use aliquots at -20C. The Buffer components for all assays were purchased from Sigma-Aldrich (St. Louis, MO) and Invitrogen (Carlsbad, CA). FP Assay Reagents: 1. FP reaction buffer: 50 mM Tris-HCl pH 7.5, 50 mM NaCl, 1mM DTT. Before use, 0.05% BSA is added. 2. Menin protein, MLL-w.t. labeled with fluorescein, MLL-mutant peptide labeled with texas red. Stored in singe use aliquots at -80C. 3. MLL-w.t. unlabeled peptide as positive control: 10 uM final in FP buffer. FP Assay Procedure: 1. Prepare Menin at 200 nM, MLL-w.t.-fluorescein at 25 nM, and MLL-mutant-texas red at 50 nM mixture in FP buffer. 2. Prepare Menin at 200 nM, MLL-w.t.-fluorescein at 25 nM, MLL-mutant-texas red at 50 nM, and 10 uM MLL-w.t. unlabeled mixture in FP buffer. 3. Prepare MLL-w.t.-fluorescein at 25 nM and MLL-mutant-texas red at 50 nM mixture in FP buffer. 3. Dispense 4 ul per well of reagent in step 1 in columns 2, 4 - 48 in a black 1536 well plate, dispense 4 ul per well of reagents from steps 2 and 3 in columns 1 and 3 respectively. Incubate plate at ambient for 15 minutes. 4. Transfer 23 nl per well of compound to plate and incubate at ambient for 1 hr. 5. Read fluorescence polarization for each label using the PerkinElmer Envision. Envision protocol for fluorescein: FITC FP Dual Enh Mirror, Excitation filter 480, Emission filter (1) P-pol 535, Emission filter (2) S-pol 535 Envision protocol for texas red: FP Dual Enh Mirror, Excitation filter 555, Emission filter (1) P-pol 632, Emission filter (2) S-pol 632
Potency means the concentration at half of the fitted maximal effect.

| Compound | FP activity change, negative = inhibition | Potency |
| --- | --- | --- |
| C/C(=N\NC(=O)c1ccoc1C)c1ccccc1O | 4.06% |  |
| CCOC(=O)c1c(-c2ccc(-c3ccccc3)cc2)csc1NC(=O)CCC(=O)O | 20.7% |  |
| COc1cccc(N(CC(=O)NCc2ccccc2)C(=O)CCC(=O)Nc2nccs2)c1 | -4.88% |  |
| Cc1ccc(S(=O)(=O)N(Cc2ccccc2)c2ccccn2)cc1[N+](=O)[O-] | -17.7% |  |
| COCCNC(=O)COc1ccc(N(C)S(=O)(=O)c2ccc3ccccc3c2)cc1 | 0.697% |  |
| COc1ccc(CNc2ncnc3ccc(-c4cccnc4)cc23)c(OC)c1 | -6.79% |  |
| COc1ccc(NC(=O)CN2C(=O)CSc3ccc(S(=O)(=O)N4CCC(C)CC4)cc32)cc1 | 32.8% |  |
| CC(C)(O)C#Cc1ccc(CN2CCC(CO)(CCc3ccccc3)CC2)cc1 | 8.13% |  |
| CC(C)C(C)NC(=O)COc1nc2ccccc2nc1N(C)C1CCCCC1 (stereo not given) | -8.68% |  |
| COc1ccccc1NC(=O)c1cc(N2C(=O)C3C4CCC(C4)C3C2=O)ccc1Cl (stereo not given) | 19.8% |  |
| COCCNc1ncnc2ccc(-c3ccccc3CN(C)C)cc12 | -18.4% |  |
| O=C1CCC(C(=O)N2CCN(c3ccccc3Cl)CC2)CN1CC1CCCCC1 (stereo not given) | -14.6% |  |
| CCCNC(=O)CCc1c(C)nc2c(c(C)nn2-c2ccc(C)cc2)c1C | 11.6% |  |
| O=C(/C=C/Nc1ccccc1OC(F)(F)F)C(F)(F)F | 5.87% |  |
| CC(=O)N1c2ccc(S(=O)(=O)N3CCC(C(=O)NC4CCCC(C)C4C)CC3)cc2CC1C (stereo not given) | -6.75% |  |
| COCCN1C(=O)C(=O)/C(=C(/O)c2ccc(S(=O)(=O)N3CCCCC3)cc2)C1c1ccc(OC)c(OC)c1 (stereo not given) | 8.43% |  |
| Cc1ccc(C(=O)NC23CC4CC(CC(C4)C2)C3)c(Cl)c1 | -16.7% |  |
| COc1ccc(NC(=O)c2cccc3c2C(=O)N(CC2CCCO2)C3)cc1OC (stereo not given) | 20.2% |  |
| CCOc1ccc(NC(=O)C2CCN(C(=O)N3CCOc4ccccc43)CC2)cc1 | -10.2% |  |
| COc1ccc(CCNC(=O)CSCc2ccc(Br)cc2)cc1OC | -14.4% |  |
| COc1ccc2[nH]c(C(=O)N/N=C/c3cc(OC)c(OC)c(OC)c3)cc2c1 | 5.44% |  |
| Cc1nnc(NC(=O)C(c2ccccc2)c2ccccc2)s1 | -23.4% |  |
| Cc1ccc(/C=C2/SC(=S)N(CCC(=O)NCCCN3CCOCC3)C2=O)cc1 | -14.8% |  |
| Cc1ccc2nc(-c3ccncc3)cc(C(=O)Nc3ccncc3)c2c1 | -0.0318% |  |
| COCCNC(=S)N(CCc1c(C)[nH]c2ccc(C)cc12)Cc1cccnc1 | 7.33% |  |

| Compound | FP activity change, negative = inhibition | Potency |
| --- | --- | --- |
| CC1Sc2ccc(S(=O)(=O)CCC(=O)NCc3ccccc3Cl)cc2NC1=O (stereo not given) | 14.1% |  |
| CC1CCN(CC(O)COc2ccc(C(=O)c3ccccc3)cc2)CC1 (stereo not given) | -25.4% |  |
| CN(C)c1ccc(N/C=C/C(=O)C(F)(F)F)cc1 |  | 28.2 µM (active) |
| Cc1cccc(NC(=S)NCCc2ccc(Cl)cc2)c1C | 4.12% |  |
| CCOc1ccccc1NC(=S)N1CCN(c2cccc(C)c2C)CC1 | -1.61% |  |
| O=C(NCC1CC1)C1(C(F)(F)F)C/C(=C\CCO)CCCO1 (stereo not given) | -11.6% |  |
| Cc1ccc(-n2ncc(C(=O)NC3CC3)c2C2CCN(C(=O)OC(C)(C)C)CC2)c(C)c1 | 0.388% |  |
| COc1ccc(CN2CCCC(N3CCc4ccccc4C3)C2)c(O)c1 (stereo not given) | -18.7% |  |
| O=C1CN(Cc2ccccc2)S(=O)(=O)c2ccccc21 | 5.81% |  |
| N#Cc1ccc(-c2ccc(Cl)cc2)nc1Oc1ccc(F)cc1 |  | 20 µM (active) |
| O=C(c1ccccc1)N1CCC(CC2CC(c3ccc(Cl)cc3)=NO2)(C(=O)NCC2CCCCC2)CC1 (stereo not given) | 1.11% |  |
| CC(C)(COC(=O)Nc1ccccc1)COC(=O)Nc1ccccc1 | 22.6% |  |
| CCN(CC)/[N+]([O-])=N/Oc1cc(O/[N+]([O-])=N/N2CCCC2CO)c([N+](=O)[O-])cc1[N+](=O)[O-] (stereo not given) | 0.381% |  |
| COc1ccc(N2CCN(S(=O)(=O)CCNC(=O)C34CC5CC(CC(C5)C3)C4)CC2)cc1 | -25% |  |
| COc1cc(C(=O)NC2CCN(Cc3ccccc3)CC2)cc(Cl)c1OC(C)C | -8.46% |  |
| CCOc1cccc(C(=O)Nc2nnc(-c3cccs3)s2)c1 | -22.3% |  |
| CCc1cccc(C)c1N1C(=O)CN(Cc2ccccc2)C1=S | 32.1% |  |
| CC(C)C[C@@H](COc1ccccc1)N1CCN(CC(C)C)CCC1=O | -8.58% |  |
| CCC(CC)COC(=O)C1=C(C)NC(=O)NC1c1ccc([N+](=O)[O-])cc1 (stereo not given) | -1.42% |  |
| CCCNC(=O)c1ccc(N2CCC3(CC2)CC(c2ccc(Cl)cc2)=NO3)c([N+](=O)[O-])c1 | -0.331% |  |
| COc1ccc(C2/C=C\CN(C(=O)c3ccc(C)cc3)C(Cc3ccccc3)C(=O)N2Cc2ccc(F)cc2)cc1 (stereo not given) | 30.8% |  |
| CCN(C(=O)C1CCCN(c2nc(-c3ccc(OC)cc3)no2)C1)c1ccc(OC)cc1 (stereo not given) | -7.46% |  |
| COc1ccc(CN2CCC(=O)c3ccccc3S2(=O)=O)cc1 | 4.64% |  |
| COc1ccc(NC(=O)NCCN2CCN(c3ccc(C)cc3)CC2)c(Cl)c1 | 0.531% |  |
| COc1cccc(N2C(=O)CN(Cc3ccccc3)C2=S)c1 | 32.3% |  |

Source: PubChem BioAssay AID1768 (National Center for Advancing Translational Sciences (NCATS), 2009)
